Screening data as filed in PubChem.
JMJD2A Tudor – JMJD2A Tudor domain (human) inhibition | AlphaScreen JMJD2A-Tudor / H3K4me3 peptide binding | O75164 | actives 4.4% (n = 390,000) | Potency, µM (top dose mostly 114 µM), for inactives: at the highest dose activity change, negative = inhibition, usual class: inhibitors; note: % is set by controls: 0 for no effect and ±100 for the full control effect; nearly all actives have a fitted effect of over 50% in size
L3MBTL1 block – blocks human L3MBTL1; Q9Y468; AlphaScreen L3MBTL1–H3K9me1 peptide binding; Potency, µM (top dose mostly 57.1 µM), without a hit: at the highest dose activity, negative = inhibition, usual class: inhibitors; actives 0.66% (n = 230,000); AID 485360; note: % is set by controls: 0 for no effect and ±100 for the full control effect; nearly all actives have a fitted effect of over 60% in size
Target sequence (Q9Y468 whole entry, looked up): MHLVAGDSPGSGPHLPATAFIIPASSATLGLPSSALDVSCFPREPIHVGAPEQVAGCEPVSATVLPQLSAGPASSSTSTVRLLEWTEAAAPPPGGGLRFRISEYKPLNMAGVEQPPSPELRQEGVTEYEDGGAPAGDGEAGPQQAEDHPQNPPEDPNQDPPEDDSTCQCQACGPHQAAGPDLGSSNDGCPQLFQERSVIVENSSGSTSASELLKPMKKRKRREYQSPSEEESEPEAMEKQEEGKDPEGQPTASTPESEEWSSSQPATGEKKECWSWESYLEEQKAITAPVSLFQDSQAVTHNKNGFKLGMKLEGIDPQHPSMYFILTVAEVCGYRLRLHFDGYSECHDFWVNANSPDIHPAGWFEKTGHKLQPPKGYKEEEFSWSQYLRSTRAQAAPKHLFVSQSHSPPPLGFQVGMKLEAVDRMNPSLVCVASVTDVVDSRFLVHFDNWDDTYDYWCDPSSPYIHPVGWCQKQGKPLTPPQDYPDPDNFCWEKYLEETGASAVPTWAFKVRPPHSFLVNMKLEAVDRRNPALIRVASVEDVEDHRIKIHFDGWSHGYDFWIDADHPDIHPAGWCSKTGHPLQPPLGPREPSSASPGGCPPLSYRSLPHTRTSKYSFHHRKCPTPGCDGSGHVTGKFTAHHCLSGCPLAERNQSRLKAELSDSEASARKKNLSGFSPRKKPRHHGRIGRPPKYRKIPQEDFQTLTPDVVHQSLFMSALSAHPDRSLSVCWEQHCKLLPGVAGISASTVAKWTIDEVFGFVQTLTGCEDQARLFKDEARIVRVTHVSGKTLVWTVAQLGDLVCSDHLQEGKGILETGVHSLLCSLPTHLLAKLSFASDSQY
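L3MBTL1 50 nM + b-AHA-H3(1-15)K9me1 75 nM, 30 min RT; compound added, 30 min RT; streptavidin donor/Ni-chelate acceptor beads 10 ug/mL each final, 30 min RT dark; AlphaScreen read.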
G9a inh – G9a (human) methyltransferase inhibition. G9a H3K9 monomethylation, AlphaScreen, 2 h. Potency, µM (top dose mostly 102 µM), inactives show at the highest dose activity, negative = inhibition, most hits filed as inhibitors. actives 8.8% (n = 350,000); note: % is set by controls: 0 for no effect and ±100 for the full control effect; nearly all actives have a fitted effect of over 75% in size
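Using a bead-based AlphaScreen, monomethylated H3K9 product from 2 h room-temperature reactions (G9a 20 nM, peptide 500 nM, SAM 20 uM) was detected with 0.5 ug/mL rabbit anti-H3K9me1 antibody.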
HP1b chromo inh – inhibitors of HP1-beta chromodomain binding to methylated histone tails | AlphaScreen HP1-beta / biotin-H3K9me3 peptide binding | AID 540317 | P83916 | Potency, µM (top dose mostly 114 µM), inactives show top-dose activity change, negative = inhibition, actives largely listed as inhibitors | actives 0.56% (n = 390,000); note: nearly all actives have a fitted effect of over 70% in size
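HP1-beta protein (50 nM final) preincubated 30 min at room temperature with biotinylated H3(1-18)K9me3 peptide (50 nM) in PBS pH 7.4, 0.01% Tween-20, then compound added for 30 min. AlphaScreen streptavidin donor/nickel chelate acceptor beads (10 ug/mL final), 30 min dark, luminescence read.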
BAZ2B block – BAZ2B (human) inhibition | Q9UIF8 | AlphaScreen BAZ2B-H3K14Ac peptide displacement | Potency, µM (titrated, usually from 114 µM), without a hit: at the highest dose activity change, negative = inhibition, actives largely listed as inhibitors | actives 4.4% (n = 360,000); note: % is set by controls: 0 for no effect and ±100 for the full control effect; nearly all actives have a fitted effect of over 60% in size
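AlphaScreen displacement: compounds (up to 110uM) incubated 30 min at room temperature with a preformed 50 nM BAZ2B/50 nM biotinylated H3K14Ac peptide complex in PBS pH 7.4 with Tween-20. Donor and acceptor beads at 10 ug/mL final added, 20 min light-protected before reading.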
GLS inhibitor – blocks human kidney-isoform glutaminase activity | O94925 | actives 0.21% (n = 410,000) | Potency, µM (top dose mostly 45.5 µM), without a hit: at the highest dose activity change, negative = inhibition, actives largely listed as inhibitors | AID 624170 | GLS enzymatic activity, qHTS titration; note: % is set by controls: 0 for no effect and ±100 for the full control effect
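Human kidney-isoform GLS in 45 mM KH2PO4 pH 8.2, 0.02% Tween-20, with compound, started with 1mM L-Glutamine (added stock). Glutamate oxidase/HRP/Amplex red coupled fluorescence read at start and after 30 min at RT.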
* = called active by the depositor; ? = inconclusive; · = no result given; [ ] = another dose, or the depositor's remark. Most compounds without a hit are left out; they make up all but 10% or so of the library. Calls come from the whole dose curve; as a rule, active = well fitted curve in the direction sought with a large enough effect; inconclusive = small, poorly fitted or top-dose-only effect, or another doubt; inactive = no such curve, though single readings can be large; an effect the other way counts as inactive or inconclusive. Potency is the fitted concentration of half-maximal effect.

SMILES	JMJD2A Tudor	L3MBTL1 block	G9a inh	HP1b chromo inh	BAZ2B block	GLS inhibitor
CCOCCc1nnc(NC(=O)C(=O)c2cc(C)n(-c3cccc(C)c3)c2C)s1	-32.5%	·	-7.8%[59 µM]	21.2%	-18.0%	-1.9%
COc1cc(S(=O)(=O)N2CC(=O)Nc3ccccc32)ccc1NC(C)=O	-11.6%	·	39.8µM*	26.1%	0.6%	-1.5%
C[C@H](Cc1ccc(O)c(O)c1)[C@@H](C)Cc1ccc(O)c(O)c1	·	·	0.794µM*	·	·	·
Cc1oc(-c2cc(F)ccc2F)nc1CN(C)Cc1ccc2nccnc2c1	-1.9%[57.1 µM]	-2.2%	5.3%	33.3%	-9.8%	-5.0%
Cc1ccc(NS(=O)(=O)c2ccc3c(ccn3C)c2)cc1C	-17.0%	·	·	·	·	·
N#Cc1nc(-c2ccc(COc3ccc(Cl)cc3)o2)oc1N1CCN(c2ccccc2)CC1	-16.6%	·	-7.5%[59 µM]	10.8%	-7.9%	0.6%
COc1cc(S(=O)(=O)N2CCOCC2)ccc1NC(=O)COC(=O)CC12CC3CC(CC(C3)C1)C2	-20.0%	·	1.41µM*	41.0%	-2.3%	-2.1%
CCOC(=O)N1CCC(NC(=O)c2ccc3c(c2)N(Cc2cc(C)ccc2C)C(=O)c2ccccc2S3(=O)=O)CC1	-3.4%	·	-5.1%[59 µM]	27.7%	-5.5%	-0.3%
CC1(c2ccccc2)CC(C)(C)N(C(=O)c2cccc(Cl)c2)c2ccccc21 (stereo not given)	-1.6%	·	26.0%[59 µM]	52.3%	1.0%	-2.4%
COc1ccccc1N1CCN(Cc2ccco2)CC1	3.16µM*	-4.5%	?	-54.4%	?	17.4%
Cc1ccc(OCCN(C)C(=O)CC2C(=O)NCCN2CC(C)(C)C)cc1 (stereo not given)	-23.1%	-8.4%	50.1µM*	34.9%	-9.9%	-14.6%
CC(C)C(=O)Nc1cccc(C(=O)Nc2nnc(CC(C)(C)C)s2)c1	-3.4%	·	-29.7%[59 µM]	40.2%	1.3%	-5.8%
COC(=O)CSCc1nc(-c2ccc(C(=O)OC)cc2)oc1C	4.3%	·	27.0%[59 µM]	40.7%	0.3%	5.8%
CCOC(=O)c1c(C)oc2c1c(C(c1cccnc1)N1CCOCC1)c(O)c1ccccc12 (stereo not given)	79.4µM*	-15.1%	3.98µM*	?	39.8µM*	18.1%
C=CCn1c(CCc2cc(C(C)(C)C)c(O)c(C(C)(C)C)c2)n[nH]c1=S	?	-10.3%	2µM*	-14.7%	-28.8%	0.0%
Clc1ccc(OCCOCCNCc2ccccc2)cc1Cl	25.1µM*	-10.0%	·	-14.3%	?	-0.5%
COc1ccc(-n2c(C)cc(/C=C3\SC(=S)N(Cc4ccco4)C3=O)c2C)cc1	?	-10.0%	25.1µM*	-4.7%	?	-4.4%
Cc1nc(-c2ccc([S+](=O)([O-])N3CCN([S+](=O)([O-])c4c(F)cccc4F)CC3)s2)cs1	-10.3%	·	·	·	·	·
Cc1ccc(-n2c(SCC(=O)N3CCCc4ccccc43)nc3c([nH]c4ccccc43)c2=O)cc1	-18.7%	·	-7.6%[59 µM]	21.2%[57 µM]	0.3%	3.4%
COC(=O)/C=C1/S/C(=N/NC(=O)c2ccccc2OC)NC1=O	-9.8%	·	7.94µM*	36.6%	-13.9%	26.0%
O=C(O)c1ccc(N2C(=O)CC(N3CCN(c4cccc(Cl)c4)CC3)C2=O)cc1 (stereo not given)	-8.6%	7.0%[2.29 µM]	10.7%[0.501 µM]	53.5%	5.5%	-0.3%
COc1ccc(OCCOCCN2CCc3ccccc3C2)cc1	2.51µM*	·	10µM*	?	50.1µM*	·
CCOc1ccccc1C(=O)Nc1ccc(S(=O)(=O)Nc2onc(C)c2C)cc1	-7.5%	·	-5.5%[59 µM]	23.8%	-1.8%	11.0%
COc1cccc(C(=O)Nc2ccc3c(c2)C(=O)c2ccccc2C3=O)c1	17.8µM*	0.9%	-14.0%[59 µM]	-12.0%	-35.8%	1.8%
CCOCCCNC(=O)C(NC(=O)c1ccccn1)c1ccc(C)cc1 (stereo not given)	-15.5%	-15.2%	?	9.2%	-6.3%	-22.6%
CCOC(=O)c1c(CSc2ccccc2)n(C)c2ccc(O)cc12	-12.0%	·	35.5µM*	14.3%	1.0%	9.0%
